PNC inhibitor – inhibitors of perinucleolar compartment assembly | AID 2417 | activity change (PNC), negative = inhibition, % at 10 µM | PC3M PTB-GFP, PNC prevalence imaging, 16 h; active compounds read low | hit rate 3.1% among 140,000;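 active = readout at or below -70, meaning at least 70% loss of cells showing the perinucleolar compartment, a nuclear body marking cancer cells; inconclusive = readout between -30 and a set limit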
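Compounds are pinned in duplicate onto adhered PC3M cells stably expressing GFP-tagged PTB and incubated 16 h at 37 C. Cells are then fixed, nuclei stained with Hoechst, and PNC-positive cells counted.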
HPGD inh – blocks human HPGD enzyme activity; purified HPGD, NADH fluorescence kinetic, PGE2 substrate; AID 894; P15428; hit rate 4.3% among 150,000; Potency, µM, hits mostly inhibitors
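NADH formation kinetics: reaction with 30 uM PGE2 and 1 mM NAD+ (final), 20 nM enzyme, Tris-HCl pH 8 with Tween 20, after 15 min compound preincubation at room temperature. Fluorescence change, last versus first of five reads.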
ALDH1A1 block – blocks purified human ALDH1A1 activity; Potency, µM (highest dose often 75.3 µM), hits mostly inhibitors; hit rate 7.3% among 220,000; Purified ALDH1A1, NADH fluorescence, propionaldehyde substrate; P00352
Target sequence (P00352 whole entry, looked up): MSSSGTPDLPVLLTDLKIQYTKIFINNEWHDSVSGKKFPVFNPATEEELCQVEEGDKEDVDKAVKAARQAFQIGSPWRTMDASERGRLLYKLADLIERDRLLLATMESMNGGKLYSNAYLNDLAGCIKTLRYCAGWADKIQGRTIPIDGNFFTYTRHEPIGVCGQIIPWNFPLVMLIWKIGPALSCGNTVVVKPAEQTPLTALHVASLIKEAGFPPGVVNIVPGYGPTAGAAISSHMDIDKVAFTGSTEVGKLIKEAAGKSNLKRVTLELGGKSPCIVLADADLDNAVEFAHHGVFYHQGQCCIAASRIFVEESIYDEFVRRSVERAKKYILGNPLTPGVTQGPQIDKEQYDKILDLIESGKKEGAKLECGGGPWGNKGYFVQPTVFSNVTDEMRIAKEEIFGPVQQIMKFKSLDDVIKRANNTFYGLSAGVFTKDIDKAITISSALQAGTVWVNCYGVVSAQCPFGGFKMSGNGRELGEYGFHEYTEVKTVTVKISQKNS
Hits are given with their value; – = inactive; ? = inconclusive; · = no result given; [ ] = dose if it differs, or a comment. This is a sample that favours compounds with a hit; in the whole collection about 11% have one here. Unless noted, calls follow the shape of the dose curve; as a rule, active = well fitted inhibition curve with a large enough effect (not every such curve was filed as active); inconclusive = small, poorly fitted or top-dose-only effect, or another doubt; inactive = no such curve, though single readings can be large or run the other way.

SMILES	PNC inhibitor	HPGD inh	ALDH1A1 block
N#CCC(=O)NNC(=S)Nc1ccccc1C(F)(F)F	·	·	18µM
CC(C)CN1C(=O)c2ccc(NC(=O)c3ccccc3F)cc2C1=O	–	?	?
COc1cc2cc3c4cc(OC)c(OC)cc4cc[n+]3c(C)c2cc1OC	·	–	?
Cc1ccc(S(=O)(=O)n2ccc3cccnc32)cc1	-100	–	–
CN(C)C(=O)c1cc2cc([N+](=O)[O-])ccc2s1	–	–	–
O=C(O)c1ccc2c(c1)C(=O)N(Cc1ccccc1)C2=O	–	14µM	–
COc1nccnc1NS(=O)(=O)c1ccc(NC(=S)NC(=O)c2ccccc2F)cc1	–	–	?
O=C(COc1ccc(Br)cc1)N1CCc2ccccc2C1	·	·	–
C#C[C@]1(OC(C)=O)CC[C@H]2[C@@H]3CCC4=CC(=O)CC[C@@H]4[C@H]3CC[C@@]21C	·	–	–
Cn1c(SCc2n[nH]c(=S)o2)nnc1-c1ccccc1	?	–	–
O=C(CCc1nc(-c2ccccc2)no1)NCC1CCCO1 (stereo not given)	–	25.1µM	?
CCOc1ccc(OCC)c(NC(=O)CN2CCN(c3cc(C)ccc3C)CC2)c1	–	–	3.5µM
CCn1ccnc1CN(C)Cc1cn[nH]c1-c1ccc(F)cc1F	·	·	–
CN1c2ccsc2/C(=N/NC(=O)c2c(F)cccc2F)CS1(=O)=O	–	?	?
NNC(=O)CC12CC3CC(C1)CC(n1ncnn1)(C3)C2	–	–	2.8µM
O=C(c1cc2cc(Br)ccc2oc1=O)N1CCCC1	–	20µM	–
COCCN(C(=S)Nc1c(C)cccc1C)C(C)c1cccnc1 (stereo not given)	?	–	–
Cc1ccc(C(=O)N2CCOCC2)cc1Cl	–	?	–
COc1ccc(C(=O)OCC(=O)NCCN2C(=O)CSC2=O)cc1	·	·	–
CC1CCCC(C)N1C(=O)Cn1cc(/C=C2/C(=O)Nc3ccccc32)c2ccccc21 (stereo not given)	–	–	–
O=C(c1cnccn1)N1CCC2(CC1)CCN(c1ccccn1)CC2	·	–	–
O=c1cc(O)nc(-c2ccccc2)s1	·	·	0.794µM
CS(=O)(=O)Nc1cccc(-c2cc(Nc3ccccc3)ncn2)c1	·	·	–
Cc1ccc(CNC(=O)CCC2CCCN(Cc3cccc4ncccc34)C2)o1 (stereo not given)	·	·	–
CC(=O)c1ccc(N2CCN(C(=O)Nc3cccc(F)c3)CC2)cc1	·	·	–
SMILES	PNC inhibitor	HPGD inh	ALDH1A1 block
CCOC(=O)CSc1nc2ccccc2n1C(=O)OCC	–	–	–
Cc1ccnc(NC(NC(=O)C(C)C)(C(F)(F)F)C(F)(F)F)c1	–	–	–
CC12CCC(=O)N1C(C(=O)OCC(=O)Nc1sccc1C#N)CS2 (stereo not given)	–	–	–
Cc1ccc(-n2c(C)cc(C(=O)CN3CCOCC3)c2C)cc1C	·	·	–
CCOC(=O)N1CCN(C(=O)c2ccccc2Oc2ccccc2)CC1	?	–	?
COc1cccc(CNC(=O)Cc2ccc(Br)cc2)c1	–	–	–
c1ccc(Cn2c(NCc3ccncc3)nc3ccccc32)cc1	·	·	25.1µM
COc1ccc(CNC(=O)C(NC(C)=O)C(=O)Nc2ccc(C(C)C)cc2)cc1 (stereo not given)	·	·	–
OC/C(Br)=C(\Br)CO	·	–	–
COc1ccc(CNc2ccnc(-c3ccc4c(c3)OCO4)n2)c(OC)c1	·	·	–
CN(C(=O)COc1cccc(Br)c1)C1CCS(=O)(=O)C1 (stereo not given)	–	–	–
O=C(CCCCCn1c(=O)[nH]c2ccsc2c1=O)NCc1cccs1	?	?	–
COc1ccc(N2C(=O)CC(N3CCN(c4nc5ccccc5s4)CC3)C2=O)cc1 (stereo not given)	–	–	25.1µM
C[N+]1(C)C[C@@H](O)C[C@@H]1C(=O)[O-]	·	–	–
Cc1ccc(N2C(=N)SCC2=O)cc1Cl	?	14µM	?
COc1cc2oc(=O)cc(-c3ccc(-c4ccc(N(C)C)cc4)cc3)c2c(OC)c1OC	·	–	–
CN1C(=O)NC(c2ccc(O)cc2)C(C(=O)c2cccs2)C1(O)C(F)(F)F (stereo not given)	–	–	7.94µM
CC(=O)Nc1ccc(NC(=O)c2ccco2)cc1	?	–	–
CN1CCCC(n2nc(Cc3ccc(Cl)cc3)c3ccccc3c2=O)CC1 (stereo not given)	·	–	–
O=C(O)CCC(=O)NNC(=O)CCCOc1ccc(Cl)cc1Cl	?	–	–
OCCC1CN(Cc2cccn2-c2cccnc2)CCN1C1CCCCC1 (stereo not given)	·	·	–
COc1ccc(N2CCN(Cc3nc4cc(Cl)ccc4c(=O)[nH]3)CC2)cc1	·	·	–
CCCc1cc2c(=O)c(-c3ccc4c(c3)OCCO4)c(C)oc2cc1OS(C)(=O)=O	?	–	0.35µM
CC(C)(C)c1nnc(SCC(=O)c2ccccc2)n(N)c1=O	-113.8	25.1µM	–
CC(=O)Nc1ccc(NC(=O)COC(=O)c2ccccn2)cc1	·	·	–
SMILES	PNC inhibitor	HPGD inh	ALDH1A1 block
CCc1cc2c(-c3ccccc3)cc(=O)oc2cc1OC(=O)c1cccs1	–	3.2µM	–
C/C(NC1CCCCC1)=C(/C#N)C(=O)NCCN1CCOCC1	–	–	–
CCOC(=O)c1sc2nc(Cc3ccc(Cl)cc3)[nH]c(=S)c2c1C	·	·	–
O=C(/C=C/c1ccncc1)c1ccc(NC(=O)c2ccccc2F)cc1	–	25µM	?
CCCC(=O)Nc1sc2c(c1C#N)CCCC2	?	–	?
CCN(CC)S(=O)(=O)c1ccc(N2CCCC2)c(NS(=O)(=O)c2ccccc2)c1	–	–	0.355µM
CCOc1ccc(NCc2nnc(SCC(=O)Nc3nc(-c4ccccc4)cs3)n2-c2ccccc2)cc1	–	–	?
Cc1cc(C)nc(SCCn2c(N3CCOCC3)nc3c2c(=O)[nH]c(=O)n3C)n1	·	·	–
C=C1C=C(Br)C2(OCCCO2)[C@H]2OC12 (stereo not given in full)	·	·	–[13.5 µM]
CCOC(=O)/C(C(=O)Nc1ccccc1Cl)=C1/NC(C)(C)Cc2ccccc21	–	–	14µM
CC(C)c1ccc(CN2CCN(C(=O)CCl)CC2)cc1	·	·	0.56µM
CCc1ccc(NC(=O)C(C)OC(=O)CCC(=O)c2cccs2)cc1 (stereo not given)	–	–	–
O=C(Cc1ccc(Cl)cc1)NC1CC1	·	·	–
CC1C2CCC3C4CC=C5CC(N(C)C)CC[C@@]5(C)C4CC[C@@]32CN1C (stereo not given in full)	·	–	–
CCC(SC1=N/C(=C/c2ccccc2)C(=O)N1c1ccccc1)C(=O)Nc1cc(C)on1 (stereo not given)	–	?	18µM
Cc1ccc(C2CC(c3ccco3)=NN2S(C)(=O)=O)cc1 (stereo not given)	–	–	?
O=C(NN1C(=O)/C(=C/C=C/c2ccccc2)SC1=S)c1ccncc1	·	·	4.47µM
